Experimental data taken from PubChem BioAssay AID1159580 (chemical genetic matrix, 2015).
Hit rate of the full screen: of about 5,500 compounds, about 2,000 (36%) were called active. Not shown: some 18% with an inconclusive outcome. Rule as the data show it: active = normalized growth mostly below about 0.91 (no sharp cut-off); inconclusive = no clear call, values can overlap the other calls; inactive = mostly above about 0.92. Some of the results follow.

Assay: chemical genetic growth profiling, strain panel (AID 1159580);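 also: tested at 20 µM; growth read once vehicle control cultures reached saturation at 30 °C; 1 = growth at the plate median or of vehicle wells; lower values mean less growth of the strain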
Details: S. cerevisiae deletion strains, growth OD
[1] = locus YHR030C, strain SLT2, hits give low values
[2] = locus YHR079C, strain IRE1, hits give low values
[3] = locus YJL095W, strain BCK1, hits give low values
[4] = locus YJR066W, strain TOR1, hits give low values
[5] = locus YLR113W, strain HOG1, hits give low values
[6] = locus YNL183C, strain NPR1, hits give low values
[7] = locus YOR231W, strain MKK1, hits give low values
[8] = locus YPL256C, strain CLN2, hits give low values

Measured: normalized growth

Cc1cc2nc3c(=O)[nH]c(=O)nc-3n(C[C@@H](O)[C@@H](O)[C@@H](O)COP(=O)(O)O)c2cc1C
inactive: [1] 1.04 | [2] 1.04 | [3] 1.03 | [4] 0.966 | [5] 1.03 | [6] 0.97 | [7] 1.04 | [8] 1.04

Cc1cc2nc3c(=O)[nH]c(=O)nc-3n(CC(O)C(O)C(O)CO)c2cc1C (stereo not drawn)
inactive: locus YAL021C, strain ccr4, hits give low values 0.995 | locus YAL026C, strain drs2, hits give low values 0.981 | locus YAL030W, strain snc1, hits give low values 0.944 | locus YBL061C, strain skt5, hits give low values 0.988 | locus YBR009C, strain hhf1, hits give low values 0.954 | locus YBR023C, strain chs3, hits give low values 1.01 | locus YBR171W, strain sec66, hits give low values 0.962 | locus YBR231C, strain swc5, hits give low values 1.01 | locus YBR279W, strain paf1, hits give low values 1 | locus YCL011C, strain gbp2, hits give low values 0.987 | locus YCL016C, strain dcc1, hits give low values 1.05 | locus YCL069W, strain vba3, hits give low values 0.959 | locus YCR088W, strain abp1, hits give low values 0.974 | locus YDL005C, strain med2, hits give low values 0.99 | locus YDL040C, strain nat1, hits give low values 0.982 | locus YDR001C, strain nth1, hits give low values 0.982 | locus YDR069C, strain doa4, hits give low values 0.964 | locus YDR137W, strain rgp1, hits give low values 1.05 | locus YDR159W, strain sac3, hits give low values 0.9 | locus YDR195W, strain ref2 1.01 | locus YDR297W, strain sur2, hits give low values 0.955 | locus YDR334W, strain swr1, hits give low values 0.932 | locus YDR335W, strain msn5, hits give low values 1.02 | locus YDR392W, strain spt3, hits give low values 0.91 | locus YEL037C, strain rad23, hits give low values 0.974 | locus YEL061C, strain CIN8 (second series), hits give low values 0.962 | locus YER015W, strain faa2, hits give low values 0.97 | locus YER016W, strain bim1, hits give low values 0.994 | locus YER111C, strain swi4, hits give low values 1 | locus YER155C, strain BEM2 (second series), hits give low values 0.912 | locus YFR010W, strain ubp6, hits give low values 0.91 | locus YGL167C, strain pmr1, hits give low values 0.958 | locus YGL173C, strain kem1, hits give low values 0.974 | locus YGL227W, strain vid30, hits give low values 0.98 | locus YGL240W, strain doc1, hits give low values 0.927 | locus YGL253W, strain hxk2, hits give low values 1.01 | locus YHR013C, strain ard1, hits give low values 0.992 | locus YHR027C, strain rpn1, hits give low values 0.959 | [1] 0.959 | [2] 0.968 | locus YHR142W, strain chs7, hits give low values 1.01 | locus YJL092W, strain hpr5, hits give low values 0.98 | locus YJL095W, strain BCK1 (second series), hits give low values 0.985 | [3] 0.966 | locus YJL115W, strain asf1, hits give low values 0.969 | locus YJL129C, strain trk1, hits give low values 0.996 | locus YJL154C, strain vps35, hits give low values 0.967 | locus YJL164C, strain tpk1, hits give low values 0.924 | locus YJL166W, strain qcr8, hits give low values 0.94 | locus YJL187C, strain SWE1, hits give low values 0.974 | [4] 0.926 | locus YKL160W, strain elf1, hits give low values 1.03 | locus YKR026C, strain gcn3, hits give low values 0.982 | locus YKR091W, strain srl3, hits give low values 0.985 | locus YLL001W, strain dnm1, hits give low values 0.95 | locus YLL026W, hits give low values 0.973 | locus YLL041C, strain sdh2, hits give low values 1 | locus YLR027C, strain aat2, hits give low values 0.98 | [5] 0.957 | locus YLR221C, strain rsa3, hits give low values 0.937 | locus YLR258W, strain gsy2, hits give low values 1 | locus YLR262C, strain YPT6 (second series), hits give low values 0.988 | locus YLR320W, strain mms22, hits give low values 0.956 | locus YLR342W, strain FKS1, hits give low values 0.964 | locus YLR357W, strain rsc2, hits give low values 0.9 | locus YLR370C, strain arc18, hits give low values 1.01 | locus YLR384C, strain iki3, hits give low values 1.01 | locus YML120C, strain ndi1, hits give low values 0.918 | locus YMR058W, strain fet3, hits give low values 0.941 | locus YMR125W, strain sto1, hits give low values 0.985 | locus YMR129W, hits give low values 1 | locus YMR205C, strain PFK2, hits give low values 1 | locus YMR231W, strain pep5, hits give low values 0.968 | locus YNL071W, strain lat1, hits give low values 0.972 | [6] 0.933 | locus YNL209W, strain ssb2, hits give low values 1 | locus YNL248C, strain rpa49, hits give low values 0.997 | locus YNL322C, strain KRE1 (second series), hits give low values 0.996 | locus YNR049C, strain mso1, hits give low values 0.994 | locus YOR001W, strain rrp6, hits give low values 0.908 | locus YOR070C, strain gyp1, hits give low values 0.984 | locus YOR080W, strain dia2, hits give low values 0.989 | locus YOR083W, strain WHI5, hits give low values 0.951 | locus YOR106W, strain vam3, hits give low values 0.96 | [7] 0.966 | locus YOR265W, strain rbl2, hits give low values 0.973 | locus YOR270C, strain vph1, hits give low values 0.965 | locus YOR290C, strain snf2, hits give low values 1.01 | locus YPL051W, strain arl3, hits give low values 1.01 | locus YPL078C, strain atp4, hits give low values 1.02 | locus YPL106C, strain sse1, hits give low values 0.951 | locus YPL240C, strain hsp82, hits give low values 0.996 | [8] 0.98
active: locus YEL003W, strain gim4, hits give low values 0.907

CCOC(=O)C(NC(=O)c1cccc(Cl)c1)(Nc1nc2ccccc2s1)C(F)(F)F (stereo not drawn)
inactive: locus YAR019C, strain CDC15, hits give low values 0.967 | locus YBL105C, strain PKC1, hits give low values 0.957 | locus YBR135W, strain CKS1, hits give low values 0.956 | locus YBR136W, strain MEC1, hits give low values 0.96 | locus YBR160W, strain CDC28, hits give low values 0.967 | locus YDL017W, strain CDC7, hits give low values 0.962 | locus YDL028C, strain MPS1, hits give low values 0.961 | locus YDL101C, strain DUN1, hits give low values 0.973 | locus YDL108W, strain KIN28, hits give low values 0.963 | locus YDL132W, strain cdc53, hits give low values 0.952 | locus YDL214C, strain PRR2, hits give low values 0.927 | locus YDR052C, strain DBF4, hits give low values 0.955 | locus YDR054C, strain cdc34, hits give low values 0.952 | locus YDR226W, strain ADK1, hits give low values 0.956 | locus YDR477W, strain SNF1, hits give low values 0.917 | locus YER123W, strain YCK3, hits give low values 0.906 | locus YER133W, strain GLC7, hits give low values 0.9 | locus YFL009W, strain cdc4, hits give low values 0.954 | locus YFL029C, strain CAK1, hits give low values 0.975 | locus YFR003C, strain YPI1, hits give low values 0.957 | locus YFR019W, strain FAB1, hits give low values 0.955 | locus YFR028C, strain CDC14, hits give low values 0.963 | locus YGR040W, strain KSS1, hits give low values 0.926 | locus YGR052W, strain FMP48, hits give low values 0.943 | locus YGR092W, strain DBF2, hits give low values 0.996 | [2] 1 | locus YHR082C, strain KSP1, hits give low values 0.989 | locus YHR205W, strain SCH9, hits give low values 1.01 | locus YIL147C, strain SLN1, hits give low values 0.955 | [3] 0.98 | locus YJL128C, strain PBS2, hits give low values 0.949 | locus YJL157C, strain FAR1, hits give low values 0.915 | locus YJR016C, strain ILV3, hits give low values 0.963 | locus YJR066W, strain TOR1 (second series), hits give low values 0.949 | [4] 1.02 | locus YKL048C, strain ELM1, hits give low values 0.937 | locus YKL067W, strain YNK1, hits give low values 0.94 | locus YKL101W, strain HSL1, hits give low values 0.929 | locus YKL193C, strain SDS22, hits give low values 0.964 | locus YKL203C, strain TOR2, hits give low values 1.01 | locus YLR133W, strain CKI1, hits give low values 0.935 | locus YLR403W, strain SFP1, hits give low values 1.02 | locus YML070W, strain DAK1, hits give low values 0.914 | locus YMR001C, strain CDC5, hits give low values 0.967 | locus YMR205C, strain PFK2 (second series), hits give low values 0.941 | locus YMR277W, strain FCP1, hits give low values 0.964 | locus YNL006W, strain LST8, hits give low values 0.966 | locus YNL020C, strain ARK1, hits give low values 0.931 | locus YNL161W, strain CBK1, hits give low values 0.96 | [6] 1.07 | locus YNL207W, strain RIO2, hits give low values 0.961 | locus YNL222W, strain SSU72, hits give low values 0.968 | locus YNL307C, strain MCK1 (second series), hits give low values 0.916 | locus YOL078W, strain AVO1, hits give low values 0.962 | locus YOL136C, strain PFK27, hits give low values 0.924 | locus YOR061W, strain CKA2, hits give low values 0.939 | locus YOR119C, strain RIO1, hits give low values 0.992 | [7] 0.967 | locus YOR329C, strain SCD5, hits give low values 0.964 | locus YPL031C, strain PHO85, hits give low values 0.917 | locus YPL153C, strain RAD53, hits give low values 0.927 | locus YPL204W, strain HRR25, hits give low values 0.913 | locus YPL209C, strain IPL1, hits give low values 0.962 | [8] 0.894 | locus YPR025C, strain CCL1, hits give low values 0.966 | locus YPR106W, strain ISR1, hits give low values 0.962 | locus YPR111W, strain DBF20, hits give low values 0.958 | strain NNK1, hits give low values 0.971 | strain TSCII, hits give low values 0.962
active: [1] 0.796 | [5] 0.823
